According to the supplement of paper PMC4466140:

B1: unnamed (peptide)
chain: RRLRDKYKLPIVDAD

target: AgAbp1; assay: SPOT peptide array binding signal intensity (averaged, normalized) (arbitrary units (background-subtracted, floor 0; scale differs between SH3 domains)); higher = stronger binding of the SH3 domain to the peptide
Procedure: (§1)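 GST-tagged SH3 domains from S. cerevisiae (Sc), A. gossypii (Ag), C. albicans (Ca) and S. pombe (Sp) were incubated at 10 ug/ml overnight at 4 C on cellulose SPOT membranes carrying 292 synthetic 15-mer peptides mined from the S. cerevisiae proteome (cysteines replaced by serines). Binding was detected with anti-GST antibody, HRP secondary and chemiluminescence, quantified with Genespotter, and reported as normalized spot intensities averaged over biological replicates.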

Binder	SPOT peptide array binding signal intensity
B1	38

target: AgBbc1; assay: as above
Procedure: as §1

Binder	SPOT peptide array binding signal intensity
B1	20.8

target: AgBem1-D1; assay: as above
Procedure: as §1

Binder	SPOT peptide array binding signal intensity
B1	52

target: AgBzz1-D1; assay: as above
Procedure: as §1

Binder	SPOT peptide array binding signal intensity
B1	32

target: AgBzz1-D2; assay: as above
Procedure: as §1

Binder	SPOT peptide array binding signal intensity
B1	61.5

target: AgCyk3; assay: as above
Procedure: as §1

Binder	SPOT peptide array binding signal intensity
B1	1

target: AgFus1; assay: as above
Procedure: as §1

Binder	SPOT peptide array binding signal intensity
B1	163

target: AgHof1; assay: as above
Procedure: as §1

Binder	SPOT peptide array binding signal intensity
B1	17

target: AgHse1; assay: as above
Procedure: as §1

Binder	SPOT peptide array binding signal intensity
B1	748

target: AgLsb1; assay: as above
Procedure: as §1

Binder	SPOT peptide array binding signal intensity
B1	6

target: AgLsb4; assay: as above
Procedure: as §1

Binder	SPOT peptide array binding signal intensity
B1	18

target: AgMyo5; assay: as above
Procedure: as §1

Binder	SPOT peptide array binding signal intensity
B1	0.75

target: AgNbp2; assay: as above
Procedure: as §1

Binder	SPOT peptide array binding signal intensity
B1	63

target: AgRvs167; assay: as above
Procedure: as §1

Binder	SPOT peptide array binding signal intensity
B1	3.33

target: AgSho1; assay: as above
Procedure: as §1

Binder	SPOT peptide array binding signal intensity
B1	83

target: AgSla1-D1-D2; assay: as above
Procedure: as §1

Binder	SPOT peptide array binding signal intensity
B1	299

target: AgSla1-D3; assay: as above
Procedure: as §1

Binder	SPOT peptide array binding signal intensity
B1	3

target: CaAbp1-D1; assay: as above
Procedure: as §1

Binder	SPOT peptide array binding signal intensity
B1	311

target: CaAbp1-D2; assay: as above
Procedure: as §1

Binder	SPOT peptide array binding signal intensity
B1	326

target: CaBbc1; assay: as above
Procedure: as §1

Binder	SPOT peptide array binding signal intensity
B1	13

target: CaBem1-D1; assay: as above
Procedure: as §1

Binder	SPOT peptide array binding signal intensity
B1	5.5

target: CaBzz1-D1; assay: as above
Procedure: as §1

Binder	SPOT peptide array binding signal intensity
B1	180

target: CaBzz1-D2; assay: as above
Procedure: as §1

Binder	SPOT peptide array binding signal intensity
B1	34.5

target: CaCyk3; assay: as above
Procedure: as §1

Binder	SPOT peptide array binding signal intensity
B1	3

target: CaFus1; assay: as above
Procedure: as §1

Binder	SPOT peptide array binding signal intensity
B1	318

target: CaHof1; assay: as above
Procedure: as §1

Binder	SPOT peptide array binding signal intensity
B1	0.5

target: CaHse1; assay: as above
Procedure: as §1

Binder	SPOT peptide array binding signal intensity
B1	12.2

target: CaLsb1; assay: as above
Procedure: as §1

Binder	SPOT peptide array binding signal intensity
B1	1

target: CaLsb4; assay: as above
Procedure: as §1

Binder	SPOT peptide array binding signal intensity
B1	13

target: CaMyo5; assay: as above
Procedure: as §1

Binder	SPOT peptide array binding signal intensity
B1	1.5

target: CaNbp2; assay: as above
Procedure: as §1

Binder	SPOT peptide array binding signal intensity
B1	102

target: CaRvs167; assay: as above
Procedure: as §1

Binder	SPOT peptide array binding signal intensity
B1	5.5

target: CaRvs167-3; assay: as above
Procedure: as §1

Binder	SPOT peptide array binding signal intensity
B1	42.5

target: CaSho1; assay: as above
Procedure: as §1

Binder	SPOT peptide array binding signal intensity
B1	241

target: CaSla1-D1-D2; assay: as above
Procedure: as §1

Binder	SPOT peptide array binding signal intensity
B1	5

target: CaSla1-D3; assay: as above
Procedure: as §1

Binder	SPOT peptide array binding signal intensity
B1	1.75

target: ScAbp1; assay: as above
Procedure: as §1

Binder	SPOT peptide array binding signal intensity
B1	14.5

target: ScBbc1; assay: as above
Procedure: as §1

Binder	SPOT peptide array binding signal intensity
B1	8.5

target: ScBem1-D1; assay: as above
Procedure: as §1

Binder	SPOT peptide array binding signal intensity
B1	26

target: ScBzz1-D1; assay: as above
Procedure: as §1

Binder	SPOT peptide array binding signal intensity
B1	18

target: ScBzz1-D2; assay: as above
Procedure: as §1

Binder	SPOT peptide array binding signal intensity
B1	23

target: ScCyk3; assay: as above
Procedure: as §1

Binder	SPOT peptide array binding signal intensity
B1	22

target: ScFus1; assay: as above
Procedure: as §1

Binder	SPOT peptide array binding signal intensity
B1	115

target: ScHof1; assay: as above
Procedure: as §1

Binder	SPOT peptide array binding signal intensity
B1	1

target: ScHse1; assay: as above
Procedure: as §1

Binder	SPOT peptide array binding signal intensity
B1	1110

target: ScLsb1; assay: as above
Procedure: as §1

Binder	SPOT peptide array binding signal intensity
B1	9

target: ScLsb2; assay: as above
Procedure: as §1

Binder	SPOT peptide array binding signal intensity
B1	7.5

target: ScLsb3; assay: as above
Procedure: as §1

Binder	SPOT peptide array binding signal intensity
B1	90

target: ScLsb4; assay: as above
Procedure: as §1

Binder	SPOT peptide array binding signal intensity
B1	8

target: ScMyo3; assay: as above
Procedure: as §1

Binder	SPOT peptide array binding signal intensity
B1	2.5

target: ScMyo5; assay: as above
Procedure: as §1

Binder	SPOT peptide array binding signal intensity
B1	1.5

target: ScNbp2; assay: as above
Procedure: as §1

Binder	SPOT peptide array binding signal intensity
B1	90

target: ScPex13; assay: as above
Procedure: as §1

Binder	SPOT peptide array binding signal intensity
B1	0.5

target: ScRvs167; assay: as above
Procedure: as §1

Binder	SPOT peptide array binding signal intensity
B1	3.33

target: ScSho1; assay: as above
Procedure: as §1

Binder	SPOT peptide array binding signal intensity
B1	411

target: ScSla1-D1-D2; assay: as above
Procedure: as §1

Binder	SPOT peptide array binding signal intensity
B1	36.5

target: ScSla1-D3; assay: as above
Procedure: as §1

Binder	SPOT peptide array binding signal intensity
B1	13

target: SpAbp1-D1; assay: as above
Procedure: as §1

Binder	SPOT peptide array binding signal intensity
B1	88.5

target: SpBbc1; assay: as above
Procedure: as §1

Binder	SPOT peptide array binding signal intensity
B1	0.75

target: SpBzz1-D1; assay: as above
Procedure: as §1

Binder	SPOT peptide array binding signal intensity
B1	56
